Results reported in the OligoGym collection.

Target: WNT16
Assay: pooled miR-30 sensor sort-seq; sequence = guide strand
Details: shRNA
Also: reference of the scale not given here.

Row | Sequence | sensor-assay potency score (higher = more potent)
1 | AAATCTAGGAACTTTCTGCTGA | 0.396
2 | TTCTTTGTCACTAAACATCTGT | -0.0723
3 | TAAAATATAATAAATATCCAGG | -0.303

Target: WNT4
Assay: as above
Details: shRNA

Row | Sequence | sensor-assay potency score (higher = more potent)
4 | TACACCAGGTCCTCATCTGTGT | -0.668
5 | TTGCACATCTGCACCTGCCTCT | 0.262
6 | TCGAGTGTGGAGCAGTTCCAGC | -1.25
7 | TTTCTCGCACGTCTCCTCCTCT | -0.548
8 | AAGGAGTCGAGTGTGGAGCAGT | -0.667
9 | TGGAATTTGCAGCTGCAGCGTT | -0.943
10 | ATGACTTCCAGGTTCCGCTTGC | -0.442
11 | TGCACTGTCCTGTCACAGCCGC | -1.01
12 | TTGCGTGGCACCAGTGCCCTGG | -0.464
13 | TTGTCAGAGCATCCTGACCACT | -1.18
14 | TTGGACGTCTTGTTGCATGTGC | 0.653
15 | TTGAACTGTGCGTTGCGTGGCA | 0.0724

Target: WRAP73
Assay: as above
Details: shRNA

Row | Sequence | sensor-assay potency score (higher = more potent)
16 | TATTTACTCTCTGAGCTCGGGA | -0.387
17 | TACGTGGACAACAACCGGCCAT | -0.35
18 | TTTCGGGTTTGCTCTGTCGGTA | -0.96
19 | TTGGGAATGTTGTCGTTCCTTG | -0.237
20 | TTGTGCACAAGGACCAGACGGT | 0.172
21 | TACATATTTACAAAAATGCTTT | -1.06
22 | TAATCTTTGCAGTCGCGCCGTT | -0.556
23 | TAACAGGTTTCAGTGTCTGTAA | -0.596
24 | TTATACACCACTATCTTGGGAT | 0.881
25 | TTCGGGTTTGCTCTGTCGGTAA | -0.662
26 | TTGCTCTGTCGGTAACAGGTTT | -1.05
27 | TTGCTGAGGAGGGCCATCGAGT | -1.36

Target: WRB
Assay: as above
Details: shRNA

Row | Sequence | sensor-assay potency score (higher = more potent)
28 | TTATCTTGGCTAATTGAGCTGT | -0.0399
29 | TAATACTATACAACTCTTGCTC | 0.423
30 | TCACATTTCGTACAGATCGAGG | -1.13
31 | TTAAATACAAAACACAAGTTGA | -0.499
32 | TTGCATCCAAACACGAAGCTGA | 0.58
33 | TCGTCCATCATGTTGACTGTGG | -0.317
34 | TAGTGTTGTTCTTTTAACCATA | -0.891
35 | TACTATACAACTCTTGCTCAAC | -0.82
36 | TTGAGCTTATCCGTCATCTTGT | 0.602
37 | ATATCTGGCAAACTCGTCCATC | -0.952
38 | TTACAGACTAAAATCCAACAGG | -0.429
39 | TTGGCTAATTGAGCTGTCCGAG | -0.552
